ChEMBL document CHEMBL1961873, “Compounds: GSK PKIS; Assays: Nanosyn kinase panel” (2012)

target: T1, Serine/threonine-protein kinase D2 (Homo sapiens) (UniProt Q9BZL6); conditions: at 1 µM
T1 sequence (whole entry): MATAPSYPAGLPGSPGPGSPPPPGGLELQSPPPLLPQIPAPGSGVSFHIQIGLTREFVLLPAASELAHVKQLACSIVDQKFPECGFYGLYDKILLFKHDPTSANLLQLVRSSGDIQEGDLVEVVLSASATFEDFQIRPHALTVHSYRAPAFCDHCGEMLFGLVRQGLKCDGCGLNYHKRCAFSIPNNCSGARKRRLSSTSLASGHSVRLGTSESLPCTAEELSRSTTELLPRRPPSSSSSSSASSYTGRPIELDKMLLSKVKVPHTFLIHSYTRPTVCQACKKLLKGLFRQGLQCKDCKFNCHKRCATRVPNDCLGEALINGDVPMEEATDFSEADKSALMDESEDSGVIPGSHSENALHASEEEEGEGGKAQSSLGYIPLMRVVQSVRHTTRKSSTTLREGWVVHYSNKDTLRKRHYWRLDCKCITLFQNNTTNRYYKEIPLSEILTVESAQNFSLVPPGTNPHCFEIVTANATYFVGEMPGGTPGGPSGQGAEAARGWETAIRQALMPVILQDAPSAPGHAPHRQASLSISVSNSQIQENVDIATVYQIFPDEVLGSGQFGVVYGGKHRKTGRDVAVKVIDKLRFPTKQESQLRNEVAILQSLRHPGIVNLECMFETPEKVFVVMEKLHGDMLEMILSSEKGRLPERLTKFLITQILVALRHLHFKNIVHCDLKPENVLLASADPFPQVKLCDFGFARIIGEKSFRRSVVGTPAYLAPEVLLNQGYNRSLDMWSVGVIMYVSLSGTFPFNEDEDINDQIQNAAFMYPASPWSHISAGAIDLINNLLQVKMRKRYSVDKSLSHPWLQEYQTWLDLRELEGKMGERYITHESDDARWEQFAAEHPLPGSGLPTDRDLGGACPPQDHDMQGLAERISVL
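Also: mean value of PRKD2 inhibition, from the GSK PKIS screening panel.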

Going from `CCn1c(-c2nonc2N)nc2c(C#CC(C)(C)O)ncc(OCC3CCNCC3)c21` to `CCn1c(-c2nonc2N)nc2c(C#CC(C)(C)O)ncc(OC[C@@H]3CCCN3)c21`, the inhibition rises from 3.59% to 12.6%.

First: COc1cccc(-n2ncc3c(N/N=C/c4ccncc4)ncnc32)c1
Second: COc1cc(C=NNc2ncnc3c2cnn3Cc2ccccc2)ccc1O
The inhibition of the first is higher: 9.06% for the first, 1% for the second.

First: CCn1c(-c2nonc2N)nc2c(C#CCN)ncc(OCCCN)c21
Second: CCn1c(-c2nonc2N)nc2c(C#CC(C)(C)O)nc(O[C@@H](CN)c3ccccc3)cc21
The inhibition of the first is lower: 0.48% for the first, 66.3% for the second.

Going from `COc1cccc(COc2cc(-n3cnc4ccccc43)sc2C(N)=O)c1` to `NC(=O)c1sc(-n2cnc3cc(C(F)(F)F)ccc32)cc1OCc1ccccc1Br`, the inhibition rises from 0.96% to 2.17%.

Compared with `Fc1ccc(-c2ncn(C3CCNCC3)c2-c2ccnc(Oc3ccccc3)n2)cc1`, `NS(=O)(=O)c1ccc(-c2ccc3c(NC(=O)C4CC4)n[nH]c3c2)cc1` is lower in inhibition: 4.29% for the first, 0.5% for the second.

Compared with `Cc1cc(-c2ccco2)cc(C)c1/C=C/c1cncc(-c2nn[nH]n2)c1`, `COc1cc2c(cc1Nc1nc(Nc3ccsc3C(N)=O)c3cc[nH]c3n1)N(C(=O)CN(C)C)CCC2` is higher in inhibition: 2.37% for the first, 39.7% for the second.

First: NS(=O)(=O)c1ccc(N/C=C2\C(=O)Nc3ccc4ncsc4c32)cc1
Second: Nc1nonc1-c1nc2cnccc2n1C1CCCCC1
The inhibition of the first is higher: 58.2% for the first, 4.59% for the second.
